# Experimental data as given in PubChem BioAssay (EPA / NIEHS).
# Records with an inconclusive call do not appear. Active and inactive are the calls of the source. The calls were made as follows: active = hit-call score of the fitted dose curve at least 0.9, where 1 is the maximum; inconclusive = response in the unintended direction; inactive = score below 0.9.
# Test: CCTE_Simmons_CellTiterGLO_HEK293T: Viability Assessment in CCTE's Assays for Thyroperoxidase (TPO) Inhibition, Simmons Lab (AID 2283665);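 as to AC50: cells exposed to compound for 24 h before readout; actives reduce ATP signal below DMSO vehicle meaning cytotoxicity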
# Protocol: CCTE_Simmons_CellTiterGLO_HEK293T is a cell-based, single-readout assay that uses HEK293T, a human kidney cell line, with measurements taken at 24 hours after chemical dosing in a 384-well plate.CCTE_Simmons_CellTiterGLO_HEK293T is the assay component measured from the CCTE_Simmons_CellTiterGLO_HEK293T assay. It is designed to make measurements of ATP content, a form of viability reporter, as detected with bioluminescence signals by Luciferase-coupled ATP quantitation technology. This is a secondary cytotoxicity assay to CCTE_Simmons_AUR_TPO to estimate a cellular tolerance limit.Data from the assay component CCTE_Simmons_CellTiterGLO_HEK293T was analyzed at the endpoint, CCTE_Simmons_CellTiterGLO_HEK293T, in the positive analysis fitting direction relative to DMSO as the negative control and baseline of activity. Using a type of viability reporter, measures of ATP content for loss-of-signal activity can be used to understand the viability. This assay was run in parallel with aeid 1508 as a means of indicating the range of chemical cytotoxicity or reactivity. To generalize the intended target to other relatable targets, this assay endpoint is annotated to the cell cycle intended target family, where the subfamily is cytotoxicity.
# Human HEK293T cells (GenHunter; Nashville, Tennessee) were seeded overnight in 384-well, solid white assay plates (Greiner, BioExpress) at a density of 10 000 cells per well in 65 ul Dulbecco's Modified Eagle Medium (Life Technologies; Carlsbad, California) supplemented with 1% fetal bovine serum (HyClone; Logan, Utah). Test compounds were administered using the HDRT as described earlier to achieve a 0.5% final DMSO concentration. Cells were then incubated at 37C for 24 hr in a humidified 5% CO2 incubator. Cell Titer Glo (Promega; Madison, WI) reagent (25 ul) was then added by the BioTek MicroFlo and microplates were incubated at room temperature in the dark for 20min. Plates were read on a plate reader (FLUOStar Optima) using an endpoint luminescence protocol (top read). Three biological replicates of technical singles were run for every chemical concentration tested. A titrated range of DCNQ served as a positive control on each plate of the cytotoxicity screening assay.Test chemicals were administered as a titrated series of 8 concentrations from 5 nM up to 87.5 uM [final] for 24 hours prior to single endpoint detection. Three biological replicates of technical singles were run for every chemical concentration tested. Dimethylsulfoxide [DMSO] was used as the vehicle control. Dichlone [DCNQ] was used as the positive control and was administered as a titrated series of 8 concentrations from 1 nM up to 100 uM [final].
Compound,AC50,outcome
CCN=C1C=CC(=C(c2ccc(N(CC)CC)cc2)c2ccc(N(CC)CC)cc2)c2ccccc21,1.72 µM (active),
O=c1[nH]cccc1O,,inactive
CCCCCCCCCCCCCC[P+](CCCC)(CCCC)CCCC,4.44 µM (active),
CCCCCCCCCCCCC[N+](C)(C)Cc1ccccc1,9.42 µM (active),
C[C@]12CC[C@H]3C(=CCc4cc(O)ccc43)[C@@H]1CCC2=O,87.7 µM (active),
CC(C)OC=O,,inactive
O=C(c1ccccc1)c1ccc(O)cc1O,,inactive
Cc1ccc(O)c(-n2nc3ccccc3n2)c1,21 µM (active),
O=c1cccc[nH]1,,inactive
CCCCCCCCCc1ccc(OCCO)cc1,79.6 µM (active),
Cc1ccc(O)cn1,,inactive
CCCCCCCC/C=C\CCCCCCCC(=O)N(C)CC(=O)O,24.4 µM (active),
